Results as given in PubChem BioAssay (NCATS).
Records with an inconclusive call do not appear. Entries that show only a call come without a potency. Activity calls are given as the source filed them. Calls come from the whole dose curve.

Target: Atrial natriuretic peptide receptor 1 (Homo sapiens) (UniProt P16066)
Test: Natriuretic polypeptide receptor (hNpr1) antagonism - Pilot CMLD screen (AID 1347052);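 note: HEK293 cells with hNpr1 stimulated by hNppA peptide at 0.1 nM; cGMP level read as GloSensor luciferase luminescence after agonist stimulation; series mostly up to about 9.2 µM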

Sequence of Atrial natriuretic peptide receptor 1 (Homo sapiens) (P16066 whole entry, looked up): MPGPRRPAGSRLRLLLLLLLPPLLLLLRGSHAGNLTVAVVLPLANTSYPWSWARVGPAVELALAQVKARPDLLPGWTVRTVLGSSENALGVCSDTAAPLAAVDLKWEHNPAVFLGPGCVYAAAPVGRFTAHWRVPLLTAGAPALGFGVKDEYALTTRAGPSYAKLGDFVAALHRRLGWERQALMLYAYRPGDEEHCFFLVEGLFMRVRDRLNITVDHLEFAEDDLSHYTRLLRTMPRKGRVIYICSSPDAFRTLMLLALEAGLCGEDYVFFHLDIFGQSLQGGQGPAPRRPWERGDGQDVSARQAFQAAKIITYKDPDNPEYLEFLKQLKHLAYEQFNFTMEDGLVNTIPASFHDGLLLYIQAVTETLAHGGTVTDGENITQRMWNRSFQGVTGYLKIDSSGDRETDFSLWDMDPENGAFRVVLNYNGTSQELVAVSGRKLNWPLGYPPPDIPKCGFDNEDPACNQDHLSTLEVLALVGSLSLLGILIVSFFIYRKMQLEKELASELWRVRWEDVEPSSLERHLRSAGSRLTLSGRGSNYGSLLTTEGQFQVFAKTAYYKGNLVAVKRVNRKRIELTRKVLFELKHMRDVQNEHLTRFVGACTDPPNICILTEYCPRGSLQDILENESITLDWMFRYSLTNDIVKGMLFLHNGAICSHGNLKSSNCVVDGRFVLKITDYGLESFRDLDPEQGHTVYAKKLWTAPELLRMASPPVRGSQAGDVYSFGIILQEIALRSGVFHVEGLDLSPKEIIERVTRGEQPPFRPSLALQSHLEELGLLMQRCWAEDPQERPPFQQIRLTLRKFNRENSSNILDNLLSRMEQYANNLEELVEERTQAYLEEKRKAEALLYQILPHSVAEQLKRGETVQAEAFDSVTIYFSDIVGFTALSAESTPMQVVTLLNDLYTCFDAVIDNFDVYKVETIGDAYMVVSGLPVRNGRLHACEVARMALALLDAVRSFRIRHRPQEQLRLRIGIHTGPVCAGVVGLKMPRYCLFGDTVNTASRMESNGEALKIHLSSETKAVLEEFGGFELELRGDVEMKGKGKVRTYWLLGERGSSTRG

Row | SMILES | Potency
1 | COC(=O)N1C(C=Cc2ccc3c(c2)OCO3)=Cc2ccccc2C1CC(C)=O (configuration not stated) | inactive
2 | C=C(CO[C@@H]1C=C[C@@H](c2ccccc2)O[C@@H]1COC)c1ccccc1 | inactive
